From PubChem BioAssay AID652042 (Broad Institute, 2013) come the findings set out here.

Hit rate of the full screen: of about 1,100 compounds, about 350 (32%) were called active. Only a sample is shown. Where a call stands in place of a potency, no number is given. Potency and affinity values are given separately. Unmarked numbers belong to inactive results. How the calls were made is not given here.

This assay is described as follows: viability loss in CEM21 cells – cell-based, CellTiter-Glo luminescence, cherry-picked, cytotoxicity control for viral fusion inhibitor project, dose response (AID 652042). Particulars: CellTiter-Glo ATP luminescence, 24 h; series mostly up to 35 µM. In general terms: ATP-based viability assays read luminescence as a measure of living cells.
Turning to `COc1ccccc1N/C(N)=N/c1nc(CSc2ccc(C)cc2)cc(=O)[nH]1`, the activity change, negative = cytotoxicity result is “inactive”.

For the compound `C=CCN=C1NN=C(c2cc(C)n(CCOC)c2C)CS1`, the activity change, negative = cytotoxicity entry was “inactive”.

Regarding `CN1C(=O)c2cc(NS(=O)(=O)c3ccccc3F)ccc2OC[C@@H]2O[C@H](CC(=O)NC3Cc4ccccc4C3)CC[C@@H]21`, the activity change, negative = cytotoxicity entry is “inactive”.

For `Cn1c(C(=O)NCCCN2CCN(c3ccccc3F)CC2)cc2c(=O)[nH]c3ccccc3c21`, the activity change, negative = cytotoxicity entry is “inactive”.

With `Cc1cccc(/C=N\Nc2cn[nH]c(=O)c2Cl)c1`, the activity change, negative = cytotoxicity result was “inactive”.

Consider `COC(=O)[C@]1(C)N[C@H](CN(C)C(=O)Nc2ccc(Cl)cc2)[C@@H]2C(=O)N(Cc3ccccc3)C(=O)[C@@H]21`, for which the activity change, negative = cytotoxicity entry was “inactive”.

Take `COCCn1nnnc1CN(CCc1ccccc1)Cc1cc2cc(OC)ccc2[nH]c1=O`: the activity change, negative = cytotoxicity result was “inactive”.

Take `COc1ccc2[nH]c(=O)c(CN(Cc3cccs3)Cc3nnnn3Cc3ccccc3)cc2c1`: the activity change, negative = cytotoxicity result is “inactive”.

As to `Cc1cc(NC(=O)CCC(=O)N(C2CC2)C2(C(=O)NC3CCCC3)CCC(C)CC2)no1` (configuration not stated), the activity change, negative = cytotoxicity entry is “inactive”.

Turning to `CCOC(=O)CN1CCCc2nc(C)c(C)cc21`, the activity change, negative = cytotoxicity result is “inactive”.

Take `Cn1c(SCc2nc(-c3ccc(Cl)cc3)no2)nnc1-c1cccs1`: the activity change, negative = cytotoxicity result is “inactive”.

Take `CCNc1ncnc2c1cnn2C1CCCO1` (configuration not stated): the activity change, negative = cytotoxicity result was “inactive”.

Turning to `COc1cc(OC)cc(C(=O)N[C@H](C(=O)NCCc2c[nH]c3ccccc23)C(C)C)c1`, the activity change, negative = cytotoxicity result was “inactive”.

As for `COc1cc(CNCc2ccc(OC)c3ccccc23)cc(OC)c1OC`, the activity change, negative = cytotoxicity result was “inactive”.

Consider `N#Cc1c(NCc2ccccc2)ccnc1NCc1cccnc1`, for which the activity change, negative = cytotoxicity result was “inactive”.

For the compound `Cc1nc2ccccc2nc(C)c1=NOCc1cccc(Cl)c1`, the activity change, negative = cytotoxicity result is “inactive”.

Take `COc1ccc(-c2nn(C)c(=O)c3ccccc23)cc1NC(=O)Cn1nc(C)c2ccccc2c1=O`: the activity change, negative = cytotoxicity result was “inactive”.

Turning to `Cc1ccc(C(=O)Nc2cnc3ccccc3c2)cc1`, the activity change, negative = cytotoxicity entry was “inactive”.

For `COc1ccc(-c2c(C)nn3c(C(F)(F)F)cc(C)nc23)cc1`, the activity change, negative = cytotoxicity entry is “inactive”.

Take `C=CCNc1nc2c(c(=O)n(C)c(=O)n2C)n1CCCCCC`: the activity change, negative = cytotoxicity result is “inactive”.

Regarding `O=C(CNC(=O)c1cccc(-n2cccc2)c1)Nc1ccccc1Br`, the activity change, negative = cytotoxicity entry is “inactive”.

`CC[C@@]12C(=O)N(c3ccc(OC)cc3)C(=O)N1[C@H](c1ccc(Cl)cc1)[C@@H]1C(=O)N(C3CCCCC3)C(=O)[C@@H]12`: the activity change, negative = cytotoxicity entry is “inactive”.

For the compound `Cn1c(-c2ccc(Cl)cc2)ccc(C#N)c1=O`, the activity change, negative = cytotoxicity result was “inactive”.

As to `O=S(=O)(NC1CC1)c1ccc(S(=O)(=O)N2CCCc3ccccc32)cc1`, the activity change, negative = cytotoxicity result was “inactive”.

For `CC(C)OP(=O)(Nc1cccc2ccccc12)OC(C)C`, the activity change, negative = cytotoxicity result is “inactive”.

For the compound `Cc1ccc(OCCCCNC(C)c2ccccc2)c(C)c1` (configuration not stated), the activity change, negative = cytotoxicity was 1.82% [at 8 µM].

Turning to `COc1ccccc1CN(C)C(=O)CN1CCN(C(=O)c2cccs2)CC1`, the activity change, negative = cytotoxicity entry was “inactive”.

With `O=C(c1ccccc1F)N1CCN(Cc2cccc(Cl)c2)CC1`, the activity change, negative = cytotoxicity result is “inactive”.

Turning to `O=C(CCCC(=O)N(c1ccc2c(c1)OCCO2)C(C(=O)NC1CCCCC1)c1ccc(F)cc1)Nc1ccccn1` (configuration not stated), the activity change, negative = cytotoxicity entry is “inactive”.

As for `Nc1ccn([C@@H]2O[C@H](C(=O)NCc3ccc4c(c3)OCO4)[C@@H](O)[C@H]2O)c(=O)n1`, the activity change, negative = cytotoxicity result was “inactive”.

For `Nc1ccn(C2OC(COC(=O)C34CC5CC(CC(C5)C3)C4)C(O)C2O)c(=O)n1` (configuration not stated), the activity change, negative = cytotoxicity entry is “inactive”.

Turning to `C[C@@]12CC(=O)NC1N(C(=O)c1cccc(C(F)(F)F)c1)C(c1ccccc1O)C2` (some centres not stated), the activity change, negative = cytotoxicity entry is “inactive”.

Consider `COc1ccc(CC(=O)Nc2cccc(S(=O)(=O)N3CCCCCC3)c2)cc1OC`, for which the activity change, negative = cytotoxicity entry is “inactive”.

As to `COc1ccc(NS(=O)(=O)c2cccc(C(=O)NNC(=O)CNC(=O)c3ccc(C)cc3)c2)cc1`, the activity change, negative = cytotoxicity result was “inactive”.

For `CC1CCCC(C)N1CCCNC(=O)c1nn(C)c2c1CSc1ccccc1-2` (configuration not stated), the activity change, negative = cytotoxicity result was “inactive”.

For `Cc1cc(N2CCN(c3nc4ccccc4s3)CC2)n2ncnc2n1`, the activity change, negative = cytotoxicity result was “inactive”.

Turning to `Cc1cccc(C)c1NC(=O)CCCSc1nnc(-c2ccc(Cl)cc2)n1-c1ccccc1`, the activity change, negative = cytotoxicity entry was “inactive”.

As to `O=C(NCc1ccco1)c1ccc(Cn2c(=O)c3ccccc3n(Cc3cccc(Cl)c3)c2=O)cc1`, the activity change, negative = cytotoxicity result is “inactive”.

`Cc1cc(C(=O)N2CCC(C(=O)O)CC2)c(C(F)(F)F)o1`: the activity change, negative = cytotoxicity entry was “inactive”.

In the case of `COc1ccc(-c2cn[nH]c2N)c(OC)c1`, the activity change, negative = cytotoxicity result was “inactive”.

As to `CCN(C[C@H]1N[C@@](CC)(C(=O)OC)[C@H]2C(=O)N(Cc3ccccc3)C(=O)[C@@H]12)S(=O)(=O)c1ccc(C(F)(F)F)cc1`, the activity change, negative = cytotoxicity result is “inactive”.

For the compound `Cc1cc(Nc2cccc(C(F)(F)F)c2)cc(=O)n1-c1cccc(C(F)(F)F)c1`, the activity change, negative = cytotoxicity entry was “inactive”.

Turning to `CCCCS(=O)(=O)N1CCN(C(=O)C(=O)c2cccc(C(F)(F)F)c2)CC1`, the activity change, negative = cytotoxicity entry was “inactive”.

With `CCN(C1CCCCC1)S(=O)(=O)c1ccc(S(=O)(=O)N(CC(=O)Nc2ccccc2)C2CC2)cc1`, the activity change, negative = cytotoxicity entry is “inactive”.

On to `O=C(Nc1ccc(Cl)cc1)Nc1cccc(C(=O)O)c1`, for which the activity change, negative = cytotoxicity result was “inactive”.

As to `CCN(CC)S(=O)(=O)c1cccc(S(=O)(=O)c2cccc(S(=O)(=O)N(CC)CC)c2)c1`, the activity change, negative = cytotoxicity result was “inactive”.

Consider `O=C(Nc1cccc(C(F)(F)F)c1)c1ccc(Cn2cc(Br)cn2)o1`, for which the activity change, negative = cytotoxicity result was “inactive”.
